Experimental data published in PubChem BioAssay (NCATS).
Records with an inconclusive call do not appear. Entries that show only a call come without a potency. Activity calls are given as the source filed them. Unless noted, the call rests on the fitted dose curve; in most records, active means well fitted curve in the direction sought with a large enough effect; inconclusive means small, poorly fitted or top-dose-only effect, or another doubt; inactive means no such curve, though single readings can be large; an effect the other way counts as inactive or inconclusive.

Experiments:
[1] = molecular target: T1, Tyrosine-protein phosphatase non-receptor type substrate 1 (Homo sapiens) + Leukocyte surface antigen CD47 (Homo sapiens) (UniProt P78324+Q08722); assay: CD47-SIRPalpha protein protein interaction - HTRF assay qHTS validation (AID 1347058; active means well fitted curve in the direction sought with a large enough effect in the signal ratio, not every such curve was filed as active; the % refers to the signal ratio;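 further: recombinant soluble extracellular CD47 with His tag and biotinylated SIRPalpha domains; series mostly up to about 38 µM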)
T1 sequence (P78324 whole entry, looked up, the tested form may be a part): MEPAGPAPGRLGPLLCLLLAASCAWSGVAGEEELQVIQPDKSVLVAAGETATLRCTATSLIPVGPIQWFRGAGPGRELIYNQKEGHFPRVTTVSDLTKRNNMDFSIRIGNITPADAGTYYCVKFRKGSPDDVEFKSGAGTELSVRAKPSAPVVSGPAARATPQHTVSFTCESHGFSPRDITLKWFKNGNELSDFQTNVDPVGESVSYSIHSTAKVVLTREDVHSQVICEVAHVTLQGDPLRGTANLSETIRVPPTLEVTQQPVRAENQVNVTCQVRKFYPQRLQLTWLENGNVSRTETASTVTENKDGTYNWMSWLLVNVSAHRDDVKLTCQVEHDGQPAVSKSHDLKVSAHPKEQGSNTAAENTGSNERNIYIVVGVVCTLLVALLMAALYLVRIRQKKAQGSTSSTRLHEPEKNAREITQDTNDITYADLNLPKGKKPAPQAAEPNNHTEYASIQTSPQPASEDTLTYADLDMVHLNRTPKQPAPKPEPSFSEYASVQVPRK
T1 sequence (Q08722 whole entry, looked up, the tested form may be a part): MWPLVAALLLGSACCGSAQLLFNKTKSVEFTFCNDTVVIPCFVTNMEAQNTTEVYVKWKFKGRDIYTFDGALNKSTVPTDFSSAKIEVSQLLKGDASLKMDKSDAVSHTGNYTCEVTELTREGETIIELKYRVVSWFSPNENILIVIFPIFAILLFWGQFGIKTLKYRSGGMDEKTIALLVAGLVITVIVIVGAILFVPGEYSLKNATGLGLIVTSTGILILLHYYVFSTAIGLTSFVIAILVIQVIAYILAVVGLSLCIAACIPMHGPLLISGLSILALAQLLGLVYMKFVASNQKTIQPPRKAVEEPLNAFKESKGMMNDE
How it was run: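 TR-FRET read (Ch1/Ch2 ratio) of soluble extracellular CD47 and Avi-biotinylated SIRPalpha domains in PBS pH 7.4 with 0.05% IGEPAL; 7-point compound titration. Sequential 30 min room-temperature steps; non-biotinylated SIRPalpha as control inhibitor.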

[2] = molecular target: T1, Tyrosine-protein phosphatase non-receptor type substrate 1 (Homo sapiens) + Leukocyte surface antigen CD47 (Homo sapiens); assay: CD47-SIRPalpha protein protein interaction - Alpha assay qHTS validation (AID 1347059);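 further: bead proximity luminescence from CD47 binding SIRPalpha after compound preincubation with SIRPalpha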; further: potency means the concentration at half of the fitted maximal effect
How it was run: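 Binding is measured by AlphaScreen proximity: Ni-NTA acceptor beads capture His-CD47, streptavidin donor beads capture biotin-SIRPalpha. Each of three additions (SIRPalpha with compound, CD47, beads) incubates 30 min at room temperature protected from light.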

[3] = molecular target: Parathyroid hormone/parathyroid hormone-related peptide receptor (Homo sapiens) (UniProt Q03431); assay: qHTS for PTHR1 Agonists: Optimization Screen against the NCGC LOPAC library (AID 1347079);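 further: GloSensor cAMP luminescence in HEK-293 GP2 cells expressing human PTHR1 with IBMX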
Parathyroid hormone/parathyroid hormone-related peptide receptor (Homo sapiens), sequence (Q03431 whole entry, looked up): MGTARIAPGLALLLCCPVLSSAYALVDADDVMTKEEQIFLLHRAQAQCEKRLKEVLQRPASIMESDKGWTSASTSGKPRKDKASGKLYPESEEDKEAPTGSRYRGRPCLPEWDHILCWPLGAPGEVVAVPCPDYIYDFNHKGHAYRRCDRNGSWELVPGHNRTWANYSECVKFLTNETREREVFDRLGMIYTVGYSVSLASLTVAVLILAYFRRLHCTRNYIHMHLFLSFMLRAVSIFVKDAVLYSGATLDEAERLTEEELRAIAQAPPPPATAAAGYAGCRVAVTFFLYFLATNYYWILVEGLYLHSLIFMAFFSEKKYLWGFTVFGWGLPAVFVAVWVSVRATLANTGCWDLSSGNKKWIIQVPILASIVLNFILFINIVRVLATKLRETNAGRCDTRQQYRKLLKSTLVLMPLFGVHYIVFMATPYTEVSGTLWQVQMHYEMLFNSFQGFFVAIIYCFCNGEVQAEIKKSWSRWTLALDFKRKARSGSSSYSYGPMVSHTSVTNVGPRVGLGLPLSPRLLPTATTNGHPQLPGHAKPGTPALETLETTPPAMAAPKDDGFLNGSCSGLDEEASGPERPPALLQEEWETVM
How it was run: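 Compounds were tested across a qHTS titration. PTHR1-expressing GP2 cells report cAMP rises via GloSensor luminescence after 1 hr compound exposure at 37C with IBMX present.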

[4] = qHTS of pediatric cancer cell lines to identify multiple opportunities for drug repurposing: Primary screen for TC32 cells (AID 1347089); further: nearly all actives have a fitted effect of over 60% in size
How it was run: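 Measured quantity: luminescence from CellTiter-Glo, reflecting metabolically active TC32 cells following 48 h of compound. Curves came straight from multi-point titrations, with 8 or 11 points in primary and 11 in confirmatory screening.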

[5] = qHTS of pediatric cancer cell lines to identify multiple opportunities for drug repurposing: Primary screen for DAOY cells (AID 1347090); further: nearly all actives have a fitted effect of over 55% in size; further: potency means the concentration at half of the fitted maximal effect
How it was run: (§1)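 Cell viability, CellTiter-Glo luminescence; 500-1,000 cells/well, 8- or 11-point titration, 48 h compound exposure at 37 degrees C, 5% CO2. Controls: DMSO neutral, bortezomib 2.3 µM final as positive.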

[6] = qHTS of pediatric cancer cell lines to identify multiple opportunities for drug repurposing: Primary screen for SJ-GBM2 cells (AID 1347091); further: potency means the concentration at half of the fitted maximal effect
How it was run: as §1

[7] = qHTS of pediatric cancer cell lines to identify multiple opportunities for drug repurposing: Primary screen for A673 cells (AID 1347092); further: nearly all actives have a fitted effect of over 45% in size
How it was run: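 Cells are plated, rested 5 h, dosed by pintool, incubated 48 h, then lysed with CellTiter-Glo and read by luminescence. DMSO is the neutral control; bortezomib at 2.3 uM final is the positive control.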

[8] = molecular target: T1, Tyrosine-protein phosphatase non-receptor type substrate 1 (Homo sapiens) + Leukocyte surface antigen CD47 (Homo sapiens); assay: CD47-SIRPalpha protein protein interaction - LANCE assay qHTS validation (AID 1347057; active means well fitted curve in the direction sought with a large enough effect in the signal ratio, with a control signal flat, not every such curve was filed as active; the % refers to the signal ratio; further: series mostly up to about 38 µM)
How it was run: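 First, His-tagged CD47 and Eu-labelled anti-His antibody met the compound for 30 min; next, site-specifically biotinylated SIRPalpha was added for 30 min; finally streptavidin-APC was added before reading the TR-FRET ratio.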

[9] = qHTS of pediatric cancer cell lines to identify multiple opportunities for drug repurposing: Primary screen for SK-N-MC cells (AID 1347093); further: series mostly up to about 46 µM
How it was run: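 Metabolically active cells were quantified by ATP-dependent luminescence (CellTiter-Glo, 15 min at room temperature) following 48 h treatment. Cells had been plated at 500-1,000 per well and settled for 5 h beforehand.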

N[C@@H](Cn1ccc(=O)c(O)c1)C(=O)O
outcome [1]: inactive | Potency [2]: 0.0585 µM (active) | outcome [3]: inactive

O=C(c1ccco1)N1CCNCC1
Potency [4]: inactive | Potency [5]: inactive | Potency [6]: inactive | Potency [7]: inactive

Cc1cccc(N(C)C(=S)Oc2ccc3c(c2)C2CCC3C2)c1 (stereo not given)
Potency [4]: inactive | Potency [5]: 26.6 µM (active)

CCOC(=O)C1=C(C)NC(C)=C(C(=O)OCC)C1c1ccccc1/C=C/C(=O)OC(C)(C)C
Potency [4]: inactive

COc1ccccc1N1CCN(CCN2C(=O)CC3(CCCC3)CC2=O)CC1
outcome [8]: inactive | outcome [1]: inactive | Potency [2]: inactive | outcome [3]: inactive

Cc1ccccc1N1CCN(CCc2nnc3n2CCCC3)CC1
Potency [4]: inactive | Potency [5]: inactive | Potency [6]: inactive | Potency [7]: inactive | Potency [9]: inactive

CCN(CC)C(=O)C1CN2CCc3cc(OC)c(OC)cc3C2CC1OC(C)=O (stereo not given)
Potency [4]: inactive | Potency [5]: inactive | Potency [6]: inactive | Potency [7]: inactive | Potency [9]: inactive

CN(C)c1cc2c(Nc3ccc4c(cnn4Cc4ccccc4)c3)ncnc2cn1
Potency [2]: inactive | outcome [3]: inactive

O=[N+]([O-])c1ccc(-c2nc(-c3ccc(F)cc3)c(-c3ccncc3)[nH]2)cc1
outcome [8]: inactive | outcome [3]: inactive

CCN(CC)CCNC(=O)c1ccc(NS(C)(=O)=O)cc1
outcome [8]: inactive | outcome [1]: inactive | Potency [2]: inactive | outcome [3]: inactive

Cc1ccccc1C(=O)N1CC/C(=N\OS(=O)(=O)O)c2ccc(Cl)cc21
Potency [4]: inactive | Potency [5]: inactive | Potency [6]: inactive | Potency [7]: inactive

Brc1ccc([C@H]2CN3CCSC3=N2)cc1
outcome [8]: inactive | outcome [1]: inactive | Potency [2]: inactive | outcome [3]: inactive

CCCN(CCC)C(=O)C(CCC(=O)OCCCN1CCN(CCOC(=O)Cc2c(C)n(C(=O)c3ccc(Cl)cc3)c3ccc(OC)cc23)CC1)NC(=O)c1ccccc1 (stereo not given)
Potency [4]: inactive | Potency [5]: inactive | Potency [6]: 18.8 µM (active)

C[N+](C)(C)CCO
outcome [8]: inactive | outcome [1]: inactive | Potency [2]: inactive | outcome [3]: inactive

CC(C(O)c1ccccc1)N(C)CCOC(c1ccccc1)c1ccccc1 (stereo not given)
Potency [4]: inactive | Potency [5]: inactive

Cc1cccc(C)c1NC(=O)c1cc(S(N)(=O)=O)c(Cl)cc1O
Potency [4]: inactive | Potency [5]: inactive | Potency [6]: inactive | Potency [7]: inactive

CC(C)C(=O)OCc1cccc(OC(=O)[C@@H]2N3C(=O)[C@@H](NC(=O)Cc4ccccc4)[C@H]3SC2(C)C)c1
Potency [4]: inactive | Potency [5]: inactive | Potency [6]: inactive | Potency [7]: inactive

CC(C)N(CCC(=O)c1ccc2ccccc2c1)Cc1ccccc1
outcome [8]: inactive | outcome [1]: inactive | Potency [2]: inactive | outcome [3]: inactive

Clc1ccc2c(c1)N=C(N1CCNCC1)c1ccccc1N2
outcome [8]: inactive | outcome [1]: inactive | Potency [2]: inactive | outcome [3]: inactive

O=C1NC(=O)/C(=C/c2ccc3c(c2)OC(F)(F)O3)S1
outcome [8]: inactive | Potency [2]: inactive | outcome [3]: inactive

O=C(NO)c1ccccc1
Potency [4]: inactive | Potency [5]: inactive

O=C(CCC1CCN(Cc2ccccc2)CC1)c1ccc2c(c1)NCCCC2
Potency [4]: inactive | Potency [5]: inactive

Cc1nn(-c2ccccc2)c(C)c1/C=N/N1CCN(Cc2ccccc2)CC1
outcome [8]: inactive | outcome [1]: inactive | Potency [2]: inactive | outcome [3]: inactive

Cc1ccc(C(=O)C(=O)O)cc1C
Potency [4]: inactive | Potency [5]: inactive | Potency [6]: inactive | Potency [7]: inactive

COC(=O)C1=CO[C@@H](O)[C@@H]2C(CO)=CC[C@H]12
outcome [8]: inactive | outcome [1]: inactive | Potency [2]: inactive | outcome [3]: inactive

CC(C)Cc1ccc(C(C)C(=O)OCc2ccccn2)cc1 (stereo not given)
Potency [4]: inactive | Potency [5]: inactive | Potency [6]: inactive | Potency [7]: inactive

Cn1cnc2c(NCc3ccccc3)nc(NCCO)nc21
outcome [8]: inactive | Potency [2]: inactive | outcome [3]: inactive

NC(N)=NCCCCN=C(N)N
outcome [8]: inactive | outcome [1]: inactive | Potency [2]: inactive | outcome [3]: inactive

COC(=O)C1=C(C)NC(COC(N)=O)=C(C(=O)OC(C)C)C1c1cccc(Cl)c1Cl (stereo not given)
Potency [4]: inactive | Potency [5]: inactive | Potency [6]: inactive | Potency [7]: inactive

COc1cccc2c1[C@@H]1CN(CCCCn3c(=O)[nH]c4c(sc5ncc(-c6ccccc6)nc54)c3=O)C[C@@H]1CO2
outcome [8]: inactive | Potency [2]: inactive | outcome [3]: inactive

O=C1NC(c2cccc([N+](=O)[O-])c2)=CCN1c1ccccc1O
outcome [8]: inactive | Potency [2]: inactive | outcome [3]: inactive

O=C(c1cc(O)c(O)c(O)c1)c1ccc(O)c(O)c1O
Potency [4]: inactive | Potency [5]: inactive

Nc1ccc(C(=O)OCC(O)CO)cc1 (stereo not given)
Potency [4]: inactive | Potency [5]: inactive | Potency [6]: inactive | Potency [7]: inactive

Nc1ncnc2n[nH]c(Nc3ccc(F)cc3)c12
outcome [8]: inactive | outcome [1]: inactive | Potency [2]: inactive | outcome [3]: inactive

CCCC(=O)O[C@]1(C(=O)CCl)[C@@H](C)C[C@H]2[C@@H]3CCC4=CC(=O)C=C[C@]4(C)[C@@]3(F)C(=O)C[C@@]21C
Potency [4]: inactive

O=C(O)c1ccccc1S
Potency [4]: inactive | Potency [5]: inactive | Potency [6]: inactive | Potency [7]: inactive
